Source: PubChem BioAssay (National Center for Advancing Translational Sciences (NCATS))
VACV mCherry inh: qHTS for Stage-Specific Inhibitors of Vaccinia Orthopoxvirus: mCherry Reporter Primary qHTS. Potency, µM (series often up to 36.5 µM), inactives show top-dose activity change, negative = inhibition, actives largely listed as inhibitors. actives 0.63% (n = 310,000). Vaccinia virus mCherry reporter infection, fluorescence; calls by dose curve; tested in A549 cells; note: nearly all actives have a fitted effect of over 35% in size
Pf growth 48h: Primary qHTS for delayed death inhibitors of the malarial parasite plastid, 48 hour incubation; P. falciparum luciferase growth in erythrocytes, 48 h; Potency, µM (top dose mostly 28.7 µM), for the others: at the highest dose activity change, negative = inhibition, usual class: inhibitors; actives 5.9% (n = 310,000); AID 504832, 2011
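First compound was added to culture medium, then infected red cells at 0.1% parasitemia and 2% hematocrit (final). After incubation at 37 C under 5% CO2, luciferase detection reagent was dispensed and light output recorded.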
Pf growth 96h: Primary qHTS for delayed death inhibitors of the malarial parasite plastid, 96 hour incubation; Potency, µM (highest dose often 28.7 µM), for inactives: at the top dose activity change, negative = inhibition, most hits filed as inhibitors; AID 504834, 2011; P. falciparum luciferase reporter growth, 96 h; actives 6.9% (n = 320,000)
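Erythrocytes infected with luciferase-expressing P. falciparum were dispensed at 2% hematocrit and 0.05% parasitemia (final), then incubated with compounds 96 hours at 37 C in 5% CO2. Luminescence after detection reagent addition reported growth.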
VACV Venus inh: qHTS for Stage-Specific Inhibitors of Vaccinia Orthopoxvirus: Venus Reporter Primary qHTS; Vaccinia virus Venus reporter expression, fluorescence; Potency, µM (series often up to 36.5 µM), inactives show at the top dose activity change, negative = inhibition, most hits filed as inhibitors; actives 0.46% (n = 330,000); calls by dose curve; tested in A549 cells; note: nearly all actives have a fitted effect of over 30% in size
AMA1 RON2 block: qHTS for Inhibitors of AMA1-RON; Towards Development of Antimalarial Drug Lead: Primary Screen; actives 0.2% (n = 360,000); Potency, µM (titrated, usually from 58.2 µM), without a hit: top-dose activity change, negative = inhibition, hits mostly inhibitors; AlphaScreen AMA1-biotinylated RON2 peptide binding; Plasmodium falciparum AMA1 (3D7) - RON2 peptide interaction; AID 720542, 2013;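 note: 0% = vehicle wells and -100% = peptide control; nearly all actives have a fitted effect of over 45% in size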
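AMA1 (3D7) with his tag at 25 nM final met compounds first, then biotinylated RON2 peptide at 25 nM; detection used donor plus acceptor beads, 10 µg/mL apiece, read by AlphaScreen after 30 min at room temperature.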
Starred values were filed as active, the others as inactive; i = inactive; u = inconclusive; x = not tested or not shown; [ ] = another dose, or the depositor's remark. This is a sample that favours compounds with a hit; in the whole collection about 8.7% have one here. Unless noted, calls come from the whole dose curve; as a rule, active = well fitted curve in the direction sought with a large enough effect; inconclusive = small, poorly fitted or top-dose-only effect, or another doubt; inactive = no such curve, though single readings can be large; an effect the other way counts as inactive or inconclusive. Unless noted, % is set by controls: 0 for no effect and ±100 for the full control effect; potency is the fitted concentration of half-maximal effect.

SMILES	VACV mCherry inh	Pf growth 48h	Pf growth 96h	VACV Venus inh	AMA1 RON2 block
COc1cc(OC)c(S(=O)(=O)N2CCN(C(=O)c3ccccc3F)CC2)cc1NC(C)=O	i	-10.3%	-21.1%	-6.7%	2.7%
CCOc1ccc(OCCC(=O)N(CCC(C)C)c2c(N)n(Cc3ccccc3)c(=O)[nH]c2=O)cc1	-6.2%	10.4µM*	14.0%	-13.4%	19.7%
O=C(Nc1ccc(N2CCCCC2)c(Cl)c1)c1cccnc1	12.6µM*	-14.0%	-4.1%	1.6%	58.7%
CCCN1CNc2c(c(=O)[nH]c(=S)n2CCc2cc(C)cc(C)c2)C1	i	x	x	-23.5%	x
CN(CC(=O)Nc1c(Cl)cccc1Cl)C(=O)CNC(=O)c1ccc2c(c1)OCO2	-10.5%	32.4%	45.3%	-10.7%	-5.1%
Cc1ccc(CN(C(=O)c2ccco2)C(C(=O)NC2CCCC2)c2ccc(N3CCOCC3)cc2)cc1 (stereo not given)	6.9%	10.4µM*	-17.6%	1.1%	-3.1%
O=C(N/N=C/c1cc(Cl)ccc1O)c1ccc(Br)cc1	3.16µM*	u	11.8%	u	-14.2%
COc1ccc(OCC(=O)N2N=C(C)CC2(O)C(F)(F)F)cc1 (stereo not given)	i	7.6%	u	-9.0%	69.7%
CCCN(C(=O)Cc1coc2cc(C)c(C)cc12)c1c(N)n(Cc2ccccc2)c(=O)[nH]c1=O	-13.3%	u	u	-5.0%	-4.5%
CC(Sc1nc2cc([N+](=O)[O-])ccc2n1-c1cccc(C(F)(F)F)c1)C(=O)NC(N)=O (stereo not given)	-8.5%	0.586µM*	0.657µM*	-1.1%	8.9%
O=C(c1n[nH]c2ccccc12)N1CCN(S(=O)(=O)c2ccccc2)CC1	x	5.22µM*	7.38µM*	x	-9.3%
CCC(Cn1nnc2ccccc2c1=O)NC(=O)Nc1ccc(C)cc1C (stereo not given)	-6.3%	x	x	-4.7%	x
COc1ccc(C(=O)Nc2ccccc2C(=O)Nc2ccncc2)cc1	-25.3%	10.4µM*	-6.5%	-20.6%	-6.3%
CC1(C)OC2C(CO)OC(n3cnc4c(=S)nc[nH]c43)C2O1 (stereo not given)	-7.2%	-5.0%	7.6%	-15.3%	43.9%
COc1cccc(NC(=O)CCNC(=O)Cn2cnc3ccccc3c2=O)c1	1.0%	x	x	8.2%	x
COc1cc(NC(=O)CN2CCCN(S(=O)(=O)c3ccc(F)cc3)CC2)cc(OC)c1	-14.3%	x	x	-1.5%	x
Cc1cccc(CNCCn2cc(C(=O)Nc3ccccc3)nn2)c1	-15.0%	x	x	-15.8%	x
COc1ccccc1N1CCN(C(=O)c2ccc([N+](=O)[O-])s2)CC1	u	-26.0%	u	u	-3.7%[2.32 µM]
Cc1ccccc1-c1noc(-c2ccccc2OCC(=O)Nc2ccccc2[N+](=O)[O-])n1	-15.2%	x	x	-6.5%	x
Nc1nc2n(n1)C(c1ccccc1Cl)CC(c1ccc(F)cc1)N2 (stereo not given)	-7.1%	x	1.65µM*	-10.6%	38.2%
Cn1c(N)c(C(=O)COC(=O)c2cc(C3CC3)nc3ccccc23)c(=O)n(Cc2ccccc2)c1=O	-9.3%	-8.6%	u	-17.9%	2.8%
CCOC(=O)c1c(C)sc(-c2c(-c3ccc4c(c3)OCCO4)[nH]c3c2c(=O)n(C)c(=O)n3C)c1O	-5.3%	x	x	-11.0%	x
CC(C)Sc1nnc2c3ccccc3n(C)c2n1	i	x	x	-18.4%	x
Cc1cc(N2CCCC2)ccc1NC(=O)COc1ccccc1	-24.1%	14.7µM*	u	-7.8%	-15.7%
C/C(=N\NC(=O)c1ccccc1F)c1cccc(NC(=O)c2ccc(C)cc2)c1	-21.6%	69.1%	5.22µM*	u	-4.2%
SMILES	VACV mCherry inh	Pf growth 48h	Pf growth 96h	VACV Venus inh	AMA1 RON2 block
COc1ccc(C(CC(=O)N2CCCC2)c2c(OC)cc(OC)c3c(-c4ccccc4)cc(=O)oc23)cc1 (stereo not given)	-6.0%	9.28µM*	u	u	-16.8%
O=C(Cn1ncc2c(=O)oc3ccccc3c21)N1CCc2ccccc2C1	i	8.4%	34.8%	-2.2%	-6.4%
CC(C)C[C@@H](CN=[N+]=[N-])N1CCN(C)CCC1=O	i	9.1%	14.7µM*	-7.4%	25.9%
O=C(Nc1ccc(-c2nc3c(ccc4ccccc43)o2)cc1)c1ccco1	-19.3%	x	1.85µM*	u	-14.3%
COc1ccc(S(=O)(=O)N2CCN(CCOc3ccc(Br)cc3)CC2)cc1OC	x	8.28µM*	u	x	-3.3%
COc1cccc(CC2(CO)CCCN(Cc3ccc4c(c3)OCCO4)C2)c1 (stereo not given)	-19.2%	-36.0%	10.4µM*	-26.7%	5.8%
Cc1ccc(C)c(N2CCN(C(=O)c3ccc(Cn4c(=S)[nH]c5ccc(N6CCOCC6)cc5c4=O)cc3)CC2)c1	-9.9%	2.62µM*	4.15µM*	-12.9%	36.7%
Cc1ccc(C(=O)N2CCCCC2CCN2CCCCC2)cc1 (stereo not given)	-11.8%	x	x	-8.7%	x
COc1cccc(NC(=O)CN(C)C(=O)c2cn(-c3ccccc3)nc2-c2cccs2)c1	-13.4%	u	-25.6%	-10.8%	-3.9%
COCCN(C(=O)C(F)(F)F)C(C(=O)NC1CCCCC1)c1ccco1 (stereo not given)	-19.1%	-12.8%	11.7µM*	-13.0%	7.9%
COc1cccc(/C=N/NC(=O)c2ccc(=O)[nH]n2)c1O	x	5.86µM*	-0.4%	x	-16.7%
CC(C)(C)C(=O)Cn1c(=O)n(-c2ccc(Cl)cc2)c(=O)c2c3c(sc21)CCCC3	-3.6%	x	x	-2.0%	x
COc1cccc(C(=O)Nc2c(C(=O)N3CCN(c4ccc(F)cc4)CC3)oc3ccccc23)c1	-4.9%	x	x	-4.0%	x
Cc1ccc(S(=O)(=O)N/N=C/c2cccc3c2OCCO3)cc1	-15.5%	1.5%	2.08µM*	-7.9%	10.9%
S=C(NNc1ccc2ccccc2c1)NC1CCCCC1	-14.5%	-0.6%	-3.5%	-23.5%	15.8µM*
CC(=O)N1c2ccc(S(=O)(=O)NCC3CCC(C(=O)NC4CCC(C)CC4)CC3)cc2CC1C (stereo not given)	-5.0%	13.1µM*	u	-24.8%	8.1%
Cc1nnc(SC(C)C(=O)Nc2ncc(Cl)cc2Cl)n1Cc1ccccc1 (stereo not given)	i	u	2.08µM*	-10.8%	u
COc1ccc(CNC(=O)C2CCC(=O)N(CC3CCCCC3)C2)cc1 (stereo not given)	x	-6.8%	2.33µM*	x	-7.9%
COc1cc(NC(C)CCCN)c2ncccc2c1Oc1ccccc1 (stereo not given)	-6.3%	u	2.08µM*	-7.1%	3.1%
